This is part of a sample that, as a whole, favours compounds with a hit. Of some 83,000 tested, about 20% had one in any assay.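 For each line, cells grew in 96-well plates with the test compound present at a single concentration for 48 hours.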 The source made the active and inactive calls. The calls were made as follows: active = growth percent below 10; inactive = the rest.
Assays:
Assay in all cases: NCI-60 one-dose screen, 48 h (100 = growth as untreated, 0 = no growth, -100 = all killed)
T-47D breast = conditions: 10 µM
BT-549 breast = conditions: 10 µM unless noted
MDA-MB-435 melanoma = conditions: 10 µM unless noted
SW-620 colon = conditions: 10 µM unless noted
MCF7 breast = conditions: 10 µM unless noted
HCT-116 colon = conditions: 10 µM unless noted
HCC-2998 colon = conditions: 10 µM unless noted
KM12 colon = conditions: 10 µM unless noted

Measured: growth

O=C(CCc1nnc2sc(/C=C\c3ccccc3)nn12)c1nc2ccccc2[nH]1
inactive: T-47D breast 61.1% | BT-549 breast 93.1% | MDA-MB-435 melanoma 83.8% | SW-620 colon 118% | MCF7 breast 77.3% | HCT-116 colon 59.7% | HCC-2998 colon 95.8% | KM12 colon 92.5%

COc1ccc(OC)c2ncccc12
inactive: T-47D breast 100% | BT-549 breast 97.4% | MDA-MB-435 melanoma 105% | SW-620 colon 99% | MCF7 breast 84.8% | HCT-116 colon 100% | HCC-2998 colon 103% | KM12 colon 99.6%

N#Cc1c(O)c2c(c(O)c1C#N)C(=O)c1ccccc1C2=O
inactive: T-47D breast 23.2% | BT-549 breast 69.1% | MCF7 breast 46.2% | HCC-2998 colon 34.5% | KM12 colon 73.4%
active: MDA-MB-435 melanoma -91.2% | SW-620 colon 8.21% | HCT-116 colon 1.88%

O=C1C2CC3C(CC2C(=O)[N]1[Sn]([c]1ccccc1)([c]1ccccc1)[c]1ccccc1)C1(Cl)C(Cl)=C(Cl)C3(Cl)C1(Cl)Cl (stereo not given)
active: T-47D breast -50.3% | BT-549 breast -95.3% | MDA-MB-435 melanoma -96.4% | SW-620 colon -79.7% | MCF7 breast -64.7% | HCT-116 colon -83.9% | HCC-2998 colon -82.2% | KM12 colon -91.3%

Cc1c(NCC(=O)Nc2nc3ccccc3[nH]2)c(=O)n(-c2ccccc2)n1C
inactive: T-47D breast 97.8% | BT-549 breast 110% | MDA-MB-435 melanoma 103% | SW-620 colon 103% | MCF7 breast 89.4% | HCT-116 colon 101% | HCC-2998 colon 114% | KM12 colon 112%

CCN1CCN(c2nc3ccccc3c3c(=O)c4cc(F)ccc4sc23)CC1
inactive: T-47D breast 65.1% | BT-549 breast 85.7% | MDA-MB-435 melanoma 10.2% | SW-620 colon 37.2% | MCF7 breast 65.1% | HCT-116 colon 54.8% | HCC-2998 colon 64.9% | KM12 colon 48.5%

O=C1c2c(c3c4cc(Br)ccc4[nH]c3c3ccc4ccccc4c23)C(=O)N1O
inactive: T-47D breast 69.3% | BT-549 breast 93.4% | MDA-MB-435 melanoma 94.6% | SW-620 colon 68.8% | MCF7 breast 43.3% | HCT-116 colon 83.6% | HCC-2998 colon 95.1% | KM12 colon 87.5%

CC(C)(C)[Si](C)(C)OC1[C@@H](COC(=O)NC(=O)CCl)O[C@@H](n2cnc3c(N)ncnc32)[C@H]1O[Si](C)(C)C(C)(C)C (stereo not given in full)
inactive: T-47D breast 76.3% | MCF7 breast 10.6% | HCT-116 colon 11.2% | HCC-2998 colon 56% | KM12 colon 19.9%
active: BT-549 breast -17.9% | MDA-MB-435 melanoma -28.2% | SW-620 colon -21.8%

O=C1c2cc(S(=O)(=O)O)ccc2C(=O)c2c1cccc2[N+](=O)[O-]
inactive: T-47D breast 103% | BT-549 breast 98.3% | MDA-MB-435 melanoma 105% | SW-620 colon 110% | MCF7 breast 101% | HCT-116 colon 106% | HCC-2998 colon 110% | KM12 colon 104%

Nc1ccccc1-c1n[nH]c(=O)[nH]c1=O
inactive: T-47D breast 114% | BT-549 breast 111% | MDA-MB-435 melanoma 100% | SW-620 colon 101% | MCF7 breast 102% | HCT-116 colon 93.3% | HCC-2998 colon 101% | KM12 colon 107%

Cn1c(=O)c2c(-c3ccccc3F)n(-c3ccc4c(c3)OCO4)cc2n(C)c1=O
inactive: T-47D breast 81.3% | BT-549 breast 95.1% | MDA-MB-435 melanoma 88.6% | SW-620 colon 102% | MCF7 breast 94.5% | HCT-116 colon 85.8% | HCC-2998 colon 92.2% | KM12 colon 102%

Cc1nc2cc(Nc3nc(Nc4ccc(F)cc4)nc(-c4cccs4)n3)ccc2n1Cc1ccccc1
inactive: T-47D breast 23.3% | BT-549 breast 69.5% | MDA-MB-435 melanoma 43.8% | SW-620 colon 68.1% | MCF7 breast 32.9% | HCT-116 colon 24.2% | HCC-2998 colon 72.1% | KM12 colon 25.2%

COc1nc2c(cc1S(=O)(=O)c1ccccc1)CCc1c-2cnn1-c1ccccc1Cl
inactive: T-47D breast 26.5% | BT-549 breast 51.8% | MDA-MB-435 melanoma 65.7% | SW-620 colon 79.1% | MCF7 breast 42.2% | HCT-116 colon 48.4% | HCC-2998 colon 77.7% | KM12 colon 49.7%

CCN1C(=O)C2(Nc3ccccc3S2)c2cc(C)ccc21 (stereo not given)
inactive: T-47D breast 93.5% | BT-549 breast 110% | MDA-MB-435 melanoma 102% | SW-620 colon 96.5% | MCF7 breast 101% | HCT-116 colon 96.7% | HCC-2998 colon 105% | KM12 colon 107%

CC1(C)N=C(N)N=C(N)N1c1cccc(OCCOc2cccc([N+](=O)[O-])c2)c1
inactive: T-47D breast 83.1% | BT-549 breast 37.8% | MDA-MB-435 melanoma 17.8% | SW-620 colon 48.6% | MCF7 breast 29% | HCT-116 colon 10.9% | HCC-2998 colon 47.6% | KM12 colon 22.2%

Cc1nc2cc(Nc3nc(NCCO)nc(Nc4ccc(F)cc4)n3)ccc2n1Cc1ccccc1
inactive: T-47D breast 65.3% | BT-549 breast 101% | MDA-MB-435 melanoma 91.6% | SW-620 colon 109% | MCF7 breast 91.3% | HCT-116 colon 76.5% | HCC-2998 colon 106% | KM12 colon 80.3%

CN1CCc2c(c3ccccc3c3ccccc23)C1
inactive: T-47D breast 55.5% | BT-549 breast 94.7% | MDA-MB-435 melanoma 51.4% | SW-620 colon 28.7% | MCF7 breast 26.4% | HCT-116 colon 16.9% | HCC-2998 colon 70% | KM12 colon 39.1%

O=C1CN2CCC1C/C2=C\c1ccnc2c(Cl)cccc12 (stereo not given)
inactive: T-47D breast 93.6% | BT-549 breast 108% | MDA-MB-435 melanoma 101% | SW-620 colon 101% | MCF7 breast 45.7% | HCT-116 colon 98.5% | HCC-2998 colon 102% | KM12 colon 101%

Clc1ccccc1Nc1ccc2nnc(-c3ccncc3)n2n1
inactive: T-47D breast 100% | BT-549 breast 101% | MDA-MB-435 melanoma 98% | SW-620 colon 114% | MCF7 breast 95.9% | HCT-116 colon 101% | HCC-2998 colon 118% | KM12 colon 101%

O=c1[nH]c(=S)[nH]c(=O)n1Cc1cccc2ccccc12
inactive: T-47D breast 99.5% | BT-549 breast 107% | MDA-MB-435 melanoma 99.7% | SW-620 colon 103% | MCF7 breast 80.9% | HCT-116 colon 102% | HCC-2998 colon 86.5% | KM12 colon 105%

COC(=O)c1c2c(c(C)[n+]([O-])c1C)C(=O)C=C(NCc1ccc(F)c(Cl)c1)C2=O
active: T-47D breast -41.9% | BT-549 breast -96.9% | MDA-MB-435 melanoma -96.9% | SW-620 colon -29.6% | MCF7 breast -61.9% | HCT-116 colon -48.6% | HCC-2998 colon -59.3% | KM12 colon -16.5%

O=C(Nc1ccc(Cl)c(Cl)c1)OCn1ncc2ccc([N+](=O)[O-])cc21
inactive: T-47D breast 80% | BT-549 breast 78.5% | MDA-MB-435 melanoma 94.3% | SW-620 colon 106% | MCF7 breast 85.9% | HCT-116 colon 80.7% | HCC-2998 colon 93.8% | KM12 colon 86.2%

O=c1oc2ccccc2cc1-c1csc(N=Nc2c(O)[nH]c3ccc(Br)cc23)n1
inactive: T-47D breast 107% | BT-549 breast 102% | MDA-MB-435 melanoma 98.8% | SW-620 colon 103% | MCF7 breast 94% | HCT-116 colon 98.1% | HCC-2998 colon 102% | KM12 colon 103%

O=c1ccc2ccccc2o1
inactive: T-47D breast 116% | BT-549 breast 87.1% | MDA-MB-435 melanoma 102% | SW-620 colon 105% | MCF7 breast 98.3% | HCT-116 colon 104% | HCC-2998 colon 106% | KM12 colon 99.1%

Clc1ccc(C2=Nc3cccc4cccc(c34)N2)cc1Cl
inactive: T-47D breast 42.2% | BT-549 breast 74.2% | MDA-MB-435 melanoma 114% | SW-620 colon 99% | MCF7 breast 50.2% | HCT-116 colon 93% | HCC-2998 colon 104% | KM12 colon 99.9%

CN(C)C(=S)SCN1C(=O)c2ccc([N+](=O)[O-])cc2S1(=O)=O
inactive: T-47D breast 102% | BT-549 breast 80.8% | MDA-MB-435 melanoma 101% | SW-620 colon 90.1% | MCF7 breast 97.4% | HCT-116 colon 95.7% | HCC-2998 colon 102% | KM12 colon 96.1%

Cl.Fc1c[c-]c(-c2ccccn2)c(F)c1.[Pt].c1ccc([PH+](CC[PH+](c2ccccc2)c2ccccc2)c2ccccc2)cc1
active: T-47D breast -65.2% | BT-549 breast -69.2% | MDA-MB-435 melanoma -91.9% | SW-620 colon -88.8% | MCF7 breast -74.7% | HCT-116 colon -90.4% | HCC-2998 colon -82.9% | KM12 colon -89.1%

COc1ccccc1/C=C/C(=O)/C=C/c1ccccc1O
active: T-47D breast -37.2% | BT-549 breast -34.1% | MDA-MB-435 melanoma -36.3% | SW-620 colon -80.3% | MCF7 breast -18.6% | HCT-116 colon -93.2% | HCC-2998 colon 4.04% | KM12 colon -93.9%

FC(F)(F)c1ccc2c(c1)n1cnnc1c1nncn21
inactive: T-47D breast 102% | BT-549 breast 103% | MDA-MB-435 melanoma 112% | SW-620 colon 108% | MCF7 breast 98.2% | HCT-116 colon 105% | HCC-2998 colon 108% | KM12 colon 110%

NS(=O)(=O)c1ccc(C(=O)N/N=C(\CS(=O)(=O)c2ccccc2)c2cc3cc(Br)ccc3o2)cc1
inactive: T-47D breast 88.1% | BT-549 breast 101% | MDA-MB-435 melanoma 73% | SW-620 colon 94.6% | MCF7 breast 72.3% | HCT-116 colon 90.5% | HCC-2998 colon 94.2% | KM12 colon 85.6%

Source: PubChem BioAssay (NCI)
